Results on 3 compounds are retold here after PubChem BioAssay (NCATS).

SMILES strings stand for the structures. Results filed as inconclusive are left out. Values without a mark were called inactive. Calls follow the shape of the dose curve; as a rule, active = well fitted inhibition curve with a large enough effect; inconclusive = small, poorly fitted or top-dose-only effect; inactive = no such curve, though single readings can be large or run the other way.

Chain of Protein phosphatase 1D (Homo sapiens) (O15297 whole entry, looked up): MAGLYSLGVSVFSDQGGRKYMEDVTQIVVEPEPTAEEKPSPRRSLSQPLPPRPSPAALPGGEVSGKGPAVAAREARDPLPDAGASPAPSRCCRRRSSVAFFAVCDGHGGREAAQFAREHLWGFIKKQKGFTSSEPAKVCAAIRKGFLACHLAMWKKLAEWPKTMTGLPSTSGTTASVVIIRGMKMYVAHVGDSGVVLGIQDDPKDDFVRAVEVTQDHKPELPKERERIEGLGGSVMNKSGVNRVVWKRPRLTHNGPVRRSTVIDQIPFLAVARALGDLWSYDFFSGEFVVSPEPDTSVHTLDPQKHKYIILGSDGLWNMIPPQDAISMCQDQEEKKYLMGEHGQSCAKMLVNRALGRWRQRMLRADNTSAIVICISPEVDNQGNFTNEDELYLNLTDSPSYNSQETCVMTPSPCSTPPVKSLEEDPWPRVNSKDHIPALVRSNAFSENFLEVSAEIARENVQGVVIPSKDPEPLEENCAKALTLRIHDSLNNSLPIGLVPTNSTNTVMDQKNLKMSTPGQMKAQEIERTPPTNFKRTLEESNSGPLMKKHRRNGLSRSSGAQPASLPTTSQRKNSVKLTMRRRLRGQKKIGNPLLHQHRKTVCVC

In the experiment the target is Protein phosphatase 1D (Homo sapiens) (UniProt O15297). Kind of experiment: RapidFire Mass Spectrometry qHTS Assay for Modulators of WT P53-Induced Phosphatase 1 (WIP1) (AID 1347424).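 Also: amount of dephosphorylated VEPPL-S-QETFS peptide product formed by WIP1; plate controls were DMSO wells for no effect and GSK830371 inhibitor control at 10 µM for full effect.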 The note with it: WIP1 dephosphorylation of phosphopeptide, RapidFire MS; series mostly up to 63 µM; activity change, negative = inhibition: at the top concentration. A digest of the protocol:
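10 nM WIP1 + cpd, 1 h RT; + 2 uM VEPPL-pS-QETFS, 5 min RT; stop 0.5% formic acid; labelled product standard 1 uM; RapidFire MS. Buffer 50 mM Tris pH 7.5, 30 mM MgCl2, 1 mM TCEP.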
On the technique in general: Quantitative high-throughput screening tests each substance at several concentrations.
For `O=c1[nH]cnc2c1ncn2[C@H]1CC[C@@H](CO)O1`, the “activity change, negative = inhibition” value is 0.302%.
As for `CC(C)OC(=O)C(C)(C)Oc1ccc(C(=O)c2ccc(Cl)cc2)cc1`, the figure is 20.1%.
Then `CC(=O)Oc1cc2c(s1)CCN(C(C(=O)C1CC1)c1ccccc1F)C2` (stereo not drawn), with -13.1%.
